Measurements taken from PubChem BioAssay AID779 (Sanford-Burnham Center for Chemical Genomics, 2007).
Unmarked numbers belong to inactive results. No rule for the calls is given here.

Experiment: placental alkaline phosphatase inhibitors, dose response, counter-screen, biochemical, colorimetric (AID 779)
Conditions: PLAP counter-screen, colorimetric OD read-out

| Structure (SMILES) | IC50 |
| --- | --- |
| COc1ccc(N2Cc3cccc(C(=O)O)c3C2=O)cc1 | > 50 µM |
| FC(F)(F)c1nnc2c(Sc3ccccn3)nc3ccccc3n12 | > 50 µM |
| CCOc1ccc(S(=O)(=O)N(CC(=O)N/N=C/c2ccc(-c3ccc([N+](=O)[O-])cc3)o2)c2ccccc2)cc1 | > 50 µM |
| Cc1c(NC(=O)CCN2C(=O)c3ccccc3C2=O)c(=O)n(-c2ccccc2)n1C | > 50 µM |
| CCCCN1C(=O)/C(=C/C=C2\N(C)c3ccccc3C2(C)C)SC1=S | > 50 µM |
| CCN(CC)CCCN(Cc1cc2cc3c(cc2[nH]c1=O)OCCO3)C(=O)Nc1ccccc1 | > 50 µM |
| O=C1/C(=C\c2ccc(-c3ccccc3Cl)o2)SC(=S)N1CC1CCCO1 (centres undefined) | > 50 µM |
| CCSC1=N/C(=C\c2ccc(-c3ccccc3[N+](=O)[O-])o2)C(=O)S1 | > 50 µM |
| CCNc1ccc(Br)cc(C(=O)/C=C/c2ccc3c(c2)OCO3)c1=O | > 50 µM |
| Brc1ccc(-c2nnc(-c3cccc(Br)c3)o2)cc1 | > 50 µM |
| CCN(CC)C(=O)CSc1nc2cc(OC)c(OC)cc2c(=O)n1Cc1ccc(Cl)cc1 | > 50 µM |
| COc1cc(C(Nc2ccccn2)c2ccc3ccc(C)nc3c2O)cc(OC)c1O (centres undefined) | > 50 µM |
| O=C(O)c1ccccc1C(=O)NNc1ccc(F)cc1 | > 50 µM |
| COc1cc(NC(=O)c2ccc(COCC(F)(F)F)cc2)cc(OC)c1OC | > 50 µM |
